# TRPML1 blocker: blocks the human TRPML1 channel | Q9GZU1 | TRPML1-inducible cells, Ca2+ dye fluorescence, FDSS; active compounds read low; inhibition of EC80 agonist-evoked calcium signal | activity change, negative = inhibition, % (test concentration not listed) | actives 0.02% (n = 390,000) | AID 624415; in the data active = activity change below about -50%; inconclusive = between about -30% and that limit;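 also: stimulus is agonist 54-4 at its EC80 concentration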
# Target sequence (Q9GZU1 whole entry, looked up): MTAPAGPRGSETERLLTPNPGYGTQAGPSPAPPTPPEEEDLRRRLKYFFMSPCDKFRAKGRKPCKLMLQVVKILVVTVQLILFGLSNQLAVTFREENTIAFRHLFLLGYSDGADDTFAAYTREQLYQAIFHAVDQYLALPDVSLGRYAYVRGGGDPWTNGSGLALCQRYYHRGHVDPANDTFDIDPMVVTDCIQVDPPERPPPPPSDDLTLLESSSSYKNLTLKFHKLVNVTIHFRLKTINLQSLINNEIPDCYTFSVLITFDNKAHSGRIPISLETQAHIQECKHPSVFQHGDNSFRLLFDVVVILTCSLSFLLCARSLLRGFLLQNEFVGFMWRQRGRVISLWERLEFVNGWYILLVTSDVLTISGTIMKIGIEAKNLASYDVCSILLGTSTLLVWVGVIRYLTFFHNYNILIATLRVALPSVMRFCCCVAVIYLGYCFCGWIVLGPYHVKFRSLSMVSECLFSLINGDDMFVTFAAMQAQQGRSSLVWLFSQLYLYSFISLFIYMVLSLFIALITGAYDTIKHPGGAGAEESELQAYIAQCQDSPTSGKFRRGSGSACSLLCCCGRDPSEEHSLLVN
#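 Tet-induced TRPML1-DL cells loaded with Ca8 no-wash calcium dye were read kinetically on FDSS. Compound addition was followed by EC80 agonist 54-4 (4 uM final); inhibition was read over 110 s.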
# TRPML1 ag: activates the human TRPML1 channel | Q9GZU1 | AID 624414 | TRPML1-expressing cells, Ca2+ dye fluorescence, FDSS | activation, % (no concentration beside the values) | actives 0.12% (n = 410,000); in the data active = activation above about 50%; inconclusive = mostly about 30% to 49%
#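 Cells: TRPML1-DL, 1X Tet inducer, ~16 h at 37 degrees C/5% CO2. Dye: ABD Ca8 no-wash + quencher, 45-90 min RT. Read: 10 s baseline, compound add, 110 s agonist phase; 54-4 EC80 (4uM final), 110 s antagonist phase.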
# TRHR PAM: TRH receptor (human) allosteric enhancement. P34981. actives 0.66% (n = 360,000). enhancement, % at 2 µM. AID 493056. TRHR cells, fluo-8 calcium fluorescence, EC20 TRH enhancement; in the data active = enhancement above about 30%
#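 TRHR-expressing cells loaded with fluo-8 calcium dye were read kinetically (ex 480/em 530) during compound addition, then stimulated with an EC20 of TRH (10 nM final). Enhancement of the Gq-mediated intracellular calcium response was scored.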
# TRHR ag: activates the human TRH receptor; P34981; TRHR cells, calcium flux fluo-8, FDSS agonist mode; activation, % at 2 µM; actives 0.18% (n = 360,000); in the data active = activation above about 30%
#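 Steps: seed TRHR cells overnight; add fluo-8 no-wash Ca dye, RT 30 min–1.5 h; record 10 s baseline; pin-transfer compounds; monitor fluorescence 1 cycle/s for the agonist window. Calcium increases flag candidate agonists.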
# Numbers stand for hits; – = inactive; ? = inconclusive; · = no result given; ! = a repeat was not active. The list is not random: actives were taken first. Their share in the collection is about 0.81%.
SMILES,TRPML1 blocker,TRPML1 ag,TRHR PAM,TRHR ag
Cc1c(C(=O)NCc2ccco2)oc2ccccc12,–,–,–,–
O=C(Cc1ccc(OCCc2ccccc2)cc1)NO,·,–,·,·
Cc1cc(NC(=O)c2ccc(-c3ccccc3[N+](=O)[O-])o2)no1,–,–,·,·
COc1cc(C(=O)Nc2ccccc2-c2nc(-c3ccccc3)no2)cc(OC)c1OC,–,–,–,50
Cc1nc2nc(-c3ccccc3)cn2nc1C,–,–,–,–
O=C(c1ccc2c(=O)n(-c3ccccc3)c(=O)[nH]c2c1)N1CCN(Cc2cccs2)CC1,·,–,·,·
O=c1c2ccc([N+](=O)[O-])c3cccc(c32)c2nc3ccccc3n12,·,·,–,–
CS(=O)(=O)N1CCN(/[N+]([O-])=N/Oc2ccc([N+](=O)[O-])cc2[N+](=O)[O-])CC1,–,–,·,·
CC1(C)CC(=O)C2=C(C1)NC(Nc1nc3ccccc3o1)=NC2c1cccc(F)c1 (stereo not given),·,–,·,·
CC1C(=O)CCC1(C(=O)O)c1ccccc1 (stereo not given),–,–,33,–
Cc1cc(/C=N/Nc2nc(N3CCOCC3)nc(N3CCOCC3)n2)c(C)n1-c1ccccc1,–,–,32.2,–
CC1CCCCN1Cc1c(O)ccc2c(=O)c(-c3nc4ccccc4s3)coc12 (stereo not given),·,·,32,–
COc1cc2c(NC3CCN(C)CC3)nc(N3CCCN(C)CC3)nc2cc1OCCCCCN(C)C,·,–,·,·
O=C(C[n+]1cccc2cccc(O)c21)c1ccc(Cl)cc1,·,–,·,·
COc1ccc(N2C(S)=C(C#N)C(=O)NC2c2ccc(OC)c(OC)c2)cc1 (stereo not given),–,–,30.1,–
N#C/C(=C\c1ccc(N2CCCCC2)o1)C(=O)Nc1cccc(Br)c1,?,118.8,–,107.7
N=C1/C(=C\c2coc3ccccc3c2=O)C(=O)N=C2SC(c3ccncc3)=NN12,–,111.7,32.5,145.8
Cc1nn2c(-c3cccc(NC(=O)c4ccco4)c3)nnc2c2ccccc12,–,–,–,–
O=C(Nc1ccc(Cl)cc1Cl)[C@@H]1CC=C[C@@H]2CCN(Cc3ccccc3)C(=O)[C@@H]21,·,–,·,·
O=C(O)CSC1CC(=O)N(c2ccc(Br)cc2)C1=O (stereo not given),–,–,40.4,–
N#CN1CCC(NC(=O)c2cccc(F)c2)CC1,·,·,–,–
COc1cc(NC(=O)c2c(C)nn(-c3ccc(F)cc3)c2-n2cccc2)cc(OC)c1,–,–,–,41.6
CC(=O)OCCn1c2nc(=O)[nH]c(=O)c-2nc2cc(C)c(C)cc21,–,117,124,161
Cc1nc(N2CCN(c3ccccn3)CC2)c2c(C)c(C(=O)Nc3ccc(F)cc3F)sc2n1,–,–,–,–
CC(C)c1onc(C(=O)NCc2ccccn2)c1[N+](=O)[O-],–,–,30.6,–
SMILES,TRPML1 blocker,TRPML1 ag,TRHR PAM,TRHR ag
Cc1cc(C)nc(OC(=O)c2c(Cl)cc(Cl)cc2Cl)n1,–,–,30,–
CC(=O)Nc1ccc(/C=C2\C=Cc3ccccc32)cc1,·,–,·,·
Cc1cc2c(s1)c1cnn(Cc3ccc(SC(F)(F)F)cc3)c(=O)c1n2C,·,·,–,–
Oc1ccc(NCc2ccccc2OCc2ccccc2)cc1,–,–,–,–
Cc1nc2n(c(=O)c1CCN1CCC(c3noc4cc(F)ccc34)CC1)CCC[C@@H]2O,·,–,·,·
COc1ccc(OC)c(S(=O)(=O)N2CCN(S(=O)(=O)c3ccc4c(c3)OCCO4)CC2)c1,·,·,–,–
O=C(O)CCCNC(=O)CCCn1nnc2ccccc2c1=O,–,–,32,–
O=C(CSc1nnc(Cn2c(=O)sc3ccccc32)n1-c1ccccc1)NCc1ccco1,–,–,40.1,–
O=C(OCCN1C(=O)c2cccc3c(N4CCOCC4)ccc(c23)C1=O)c1cccc(Cl)c1,–,–,–,35.1
Cn1c(SCc2cccc3ccccc23)nnc1-c1ccco1,–,–,–,–
Cc1ccc(N=C2SC(C(=O)NCCc3ccccc3)CC(=O)N2C)cc1C (stereo not given),–,–,–,–
CCOc1ccccc1OCC(=O)OCC(=O)NNC(=O)c1ccc([N+](=O)[O-])cc1,–,–,30.1,–
Cc1cc([N+](C)(C)C)cc(C)c1/C=C/c1ccnc2ccccc12,·,–,·,·
CCCCCCCCCCCCCC(=O)Nc1ccc(/C=C/c2ccnc3ccccc23)cc1,·,–,·,·
CCOc1ccc2oc(=O)cc(CN3CCN(c4ccccc4OC)CC3)c2c1,–,–,47,–
O=c1oc2cc(O)ccc2cc1-c1nc2ccccc2o1,·,98.6,·,·
C#CCn1c(-c2cccs2)nc2ccccc21,–,–,31.7,–
COC1=CC(=Cc2c(N)n3nc(CC(=O)N4CCCCC4)sc3nc2=O)C=C(OC)C1=O,–,–,–,138
Cc1nc(N2CCN(c3ccccn3)CC2)c2c(C)c(C(=O)Nc3ccc(F)cc3Cl)sc2n1,–,97,–,–
COc1cc(C(=O)Nc2ccccc2-c2nc(-c3ccc(C)cc3)no2)cc(OC)c1OC,–,–,–,–
COc1ccc(-n2c(O)c(/C=N/NS(=O)(=O)c3cc(C)ccc3C)c3ccccc3c2=O)cc1OC,–,?,–,71.7
O=S(=O)(c1ccc2c(c1)OCCO2)N1CCN(S(=O)(=O)c2ccccc2OC(F)(F)F)CC1,·,·,–,–
COCCNC(=O)c1ccc(Cn2c(SCC(=O)NC(C)C)nc3ccccc3c2=O)cc1,–,–,–,–
O=C1c2cccc3cccc(c23)C(=O)N1CCO,–,–,·,·
COc1ccccc1NC(=O)COC(=O)Cc1cccs1,–,–,–,–
SMILES,TRPML1 blocker,TRPML1 ag,TRHR PAM,TRHR ag
CCCc1nnc2n1N=C(c1ccc(OC)c(OC)c1)CS2,–,–,34,–
CCC(C)NC(=O)CSc1nc2ccccc2c(=O)n1Cc1ccc(OC)cc1 (stereo not given),–,–,32,–
CN(C)c1ccc(CC2CCc3ccccc32)cc1 (stereo not given),·,–,·,·
CCOC(=O)c1sc(NC(=O)C2CCCO2)c(C(=O)OCC)c1C (stereo not given),·,·,–,–
COc1cccc(NC(=O)c2c(C)nn(-c3cccc(C)c3)c2-n2cccc2)c1,–,–,–,–
CN1/C(=C\C=C2/SC(=S)N(CC(=O)O)C2=O)C(C)(C)c2ccccc21,–,–,–,112
CCc1cc2c(COC(=O)c3cccc(S(C)(=O)=O)c3)cc(=O)oc2cc1O,–,–,–,–
Cc1c(C#N)c(=O)c(-[n+]2ccccc2)c([S-])n1-c1ccc(Cl)cc1,–,–,32.5,–
COc1ccc2[nH]c(=O)c(CN(Cc3ccccc3)C(=S)NCC3CCCO3)cc2c1 (stereo not given),–,–,35,–
Cc1cc2ccccc2c(=O)n1CC(=O)Nc1ccc2c(c1)OCCO2,–,–,31,–
C=C1C=C(C)n2ncc(C(=O)Nc3ccc(C)cn3)c2N1,·,–,·,·
CCCCNC(=O)[C@@H]1CC=C[C@@H]2CCN(CCCC)C(=O)[C@@H]21,·,–,·,·

# Source: PubChem (National Center for Advancing Translational Sciences (NCATS))
